Measurements taken from PubChem BioAssay (Tox21).
Results filed as inconclusive are left out. The source made the active and inactive calls. Unless noted, calls come from the whole dose curve.

Assays:
[1] = Nuclear factor erythroid 2-related factor 2/antioxidant responsive element (Nrf2/ARE) small molecule agonists: qHTS cell viability counter screen in human keratinocytes (AID 1919968; active = well fitted curve in the direction sought with a large enough effect in the repeat runs; an effect the other way counts as inactive or inconclusive; note: nearly all actives have a fitted effect of over 55% in size; note: potency is the fitted concentration of half-maximal effect)
Summary of the method: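 Stably transfected HaCaT (KeratinoSens), 1,500/well. Test agents in DMSO were applied for 23 h, 37 C/5% CO2. CellTiter-Fluor was incubated 1 h before the fluorescence read.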

[2] = Nuclear factor erythroid 2-related factor 2/antioxidant responsive element (Nrf2/ARE) small molecule agonists: luciferase reporter gene qHTS assay in human keratinocytes (AID 1919969); note: nearly all actives have a fitted effect of over 35% in size; note: potency is the fitted concentration of half-maximal effect
[3] = molecular target: Gonadotropin-releasing hormone receptor (Homo sapiens) (UniProt P30968); assay: Human gonadotropin-releasing hormone receptor (GnRHR) small molecule agonists, calcium flux assay in GnRHR-HEK293 cells (AID 1920063); note: nearly all actives have a fitted effect of over 35% in size
Chain of Gonadotropin-releasing hormone receptor (Homo sapiens) (P30968 whole entry, looked up): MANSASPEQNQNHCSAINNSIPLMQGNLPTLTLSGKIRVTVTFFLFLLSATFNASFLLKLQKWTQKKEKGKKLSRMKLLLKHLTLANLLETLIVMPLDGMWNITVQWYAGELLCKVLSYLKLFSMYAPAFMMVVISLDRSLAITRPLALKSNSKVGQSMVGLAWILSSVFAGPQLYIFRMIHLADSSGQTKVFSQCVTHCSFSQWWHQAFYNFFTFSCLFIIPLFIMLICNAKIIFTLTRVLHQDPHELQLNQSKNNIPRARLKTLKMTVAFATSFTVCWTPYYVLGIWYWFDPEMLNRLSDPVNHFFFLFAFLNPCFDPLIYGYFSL
Summary of the method: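 Stable human GnRHR HEK293 line. 18 h plating, then calcium dye for 1 h at 37 C. Agonist-mode compound addition from DMSO stocks; fluorescence monitored 3 min.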

[4] = molecular target: KiSS-1 receptor (Homo sapiens) (UniProt Q969F8); assay: Human kisspeptin (KISS1R) small molecule agonists, calcium flux assay in KISS1R-HEK293 cells (AID 1920064; active = well fitted curve in the direction sought with a large enough effect in the repeat runs; an effect the other way counts as inactive or inconclusive)
Chain of KiSS-1 receptor (Homo sapiens) (Q969F8 whole entry, looked up): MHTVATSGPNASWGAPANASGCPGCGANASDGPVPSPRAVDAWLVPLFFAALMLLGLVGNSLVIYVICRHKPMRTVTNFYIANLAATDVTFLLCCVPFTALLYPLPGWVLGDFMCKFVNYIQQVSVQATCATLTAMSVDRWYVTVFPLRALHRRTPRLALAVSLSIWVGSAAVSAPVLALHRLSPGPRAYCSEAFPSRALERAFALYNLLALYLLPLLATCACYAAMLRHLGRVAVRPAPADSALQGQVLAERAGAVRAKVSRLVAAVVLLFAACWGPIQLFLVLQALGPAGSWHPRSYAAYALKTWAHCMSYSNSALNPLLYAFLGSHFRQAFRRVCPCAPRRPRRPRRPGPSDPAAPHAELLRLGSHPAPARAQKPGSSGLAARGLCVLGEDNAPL
Summary of the method: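 After overnight (18 h) culture at 37 C/5% CO2, human KISS1R-HEK293 cells received calcium dye for 1 h, then test compound; emission at 540 nm (excitation 480 nm) was tracked for 3 min.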

[5] = G protein-coupled receptor (GPCR) small molecule agonists, calcium flux assay: HEK293 wild type cell line counter screen (AID 1920065)
Summary of the method: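 Following 18 h incubation at 37 C/5% CO2, plates got calcium dye for 1 h; compounds, ATP or DMSO were then pinned in and fluorescence followed kinetically (480/540 nm).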

[6] = p53 small molecule agonists, cell-based qHTS assay with human liver microsomes (AID 1963577);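 note: p53 response element beta-lactamase reporter cells with liver microsomes plus NADPH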
Summary of the method: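 Cells carrying a p53-responsive bla reporter were rested 5 h (37 C, 5% CO2) before compound transfer. Human liver microsomes plus NADPH, 0.5 mg/mL final apiece, supplied metabolism during the 16 h 37 C exposure.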

[7] = p53 small molecule agonists, cell-based qHTS assay with human liver microsomes: qHTS cell viability counter screen (AID 1963579); note: nearly all actives have a fitted effect of over 45% in size
Summary of the method: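 Seed p53RE-bla cells at 4,000 per well; incubate 5 h at 37 C; add compound, human liver microsomes and NADPH; incubate 16 h at 37 C; add CellTiter-Glo; after 30 min at room temperature, read luminescence.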

[8] = p53 small molecule agonists, cell-based qHTS assay with rat liver microsomes: qHTS cell viability counter screen (AID 1963580); note: nearly all actives have a fitted effect of over 45% in size
Summary of the method: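 Rat liver microsome (0.5 mg/mL final) and NADPH (0.5 mg/mL final) co-incubation with compounds for 16 h at 37 C on HCT-116 p53RE-bla cells; cytotoxicity taken from intracellular ATP luminescence.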

[9] = p53 small molecule agonists, cell-based qHTS assay: qHTS cell viability counter screen (AID 1963581); note: nearly all actives have a fitted effect of over 45% in size
Summary of the method: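 qHTS counter screen: 16 h compound exposure at 37 C of p53RE-bla HCT-116 cells (4,000 per well, seeded 5 h prior), cell viability by ATP luminescence.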

[10] = molecular target: 5-hydroxytryptamine receptor 2A (Homo sapiens) (UniProt P28223); assay: 5-hydroxytryptamine receptor 2A (HTR2A) small molecule antagonists, cell-based qHTS assay (AID 1963586); note: nearly all actives have a fitted effect of over 45% in size; note: potency is the fitted concentration of half-maximal effect
Chain of 5-hydroxytryptamine receptor 2A (Homo sapiens) (P28223 whole entry, looked up): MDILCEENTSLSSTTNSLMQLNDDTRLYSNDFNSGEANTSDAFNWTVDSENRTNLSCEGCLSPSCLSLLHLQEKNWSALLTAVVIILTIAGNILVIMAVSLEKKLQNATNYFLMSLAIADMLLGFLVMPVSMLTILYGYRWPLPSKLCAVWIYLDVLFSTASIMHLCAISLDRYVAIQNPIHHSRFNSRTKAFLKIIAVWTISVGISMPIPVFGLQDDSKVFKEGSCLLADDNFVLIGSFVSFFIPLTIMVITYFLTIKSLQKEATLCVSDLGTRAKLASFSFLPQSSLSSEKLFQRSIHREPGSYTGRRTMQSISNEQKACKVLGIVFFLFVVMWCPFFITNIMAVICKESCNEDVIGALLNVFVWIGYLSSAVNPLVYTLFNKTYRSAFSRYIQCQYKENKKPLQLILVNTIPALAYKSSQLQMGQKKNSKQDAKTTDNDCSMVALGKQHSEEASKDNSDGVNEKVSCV
Summary of the method: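 CHO cells stably expressing human HTR2A were plated for 18 h at 37 C, then loaded with calcium dye for 1 h. Compounds were preincubated 5 min at room temperature before DOI (4 nM solution) was added. Kinetic fluorescence was read for 3 min.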

[11] = molecular target: 5-hydroxytryptamine receptor 2A (Homo sapiens) (UniProt P28223); assay: 5-hydroxytryptamine receptor 2A (HTR2A) small molecule agonists, cell-based qHTS assay (AID 1963587); note: nearly all actives have a fitted effect of over 30% in size
Summary of the method: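 Kinetic calcium-flux fluorescence (2 min, 1 sec intervals) after compound addition in agonist mode. HTR2A-CHO cells were cultured 18 h, then dye-loaded 1 h at 37 C.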

[12] = molecular target: Muscarinic acetylcholine receptor M1 (Homo sapiens) (UniProt P11229); assay: Cholinergic receptor muscarinic 1 (CHRM1) small molecule agonists, cell-based qHTS assay (AID 1963589); note: nearly all actives have a fitted effect of over 35% in size
Chain of Muscarinic acetylcholine receptor M1 (Homo sapiens) (P11229 whole entry, looked up): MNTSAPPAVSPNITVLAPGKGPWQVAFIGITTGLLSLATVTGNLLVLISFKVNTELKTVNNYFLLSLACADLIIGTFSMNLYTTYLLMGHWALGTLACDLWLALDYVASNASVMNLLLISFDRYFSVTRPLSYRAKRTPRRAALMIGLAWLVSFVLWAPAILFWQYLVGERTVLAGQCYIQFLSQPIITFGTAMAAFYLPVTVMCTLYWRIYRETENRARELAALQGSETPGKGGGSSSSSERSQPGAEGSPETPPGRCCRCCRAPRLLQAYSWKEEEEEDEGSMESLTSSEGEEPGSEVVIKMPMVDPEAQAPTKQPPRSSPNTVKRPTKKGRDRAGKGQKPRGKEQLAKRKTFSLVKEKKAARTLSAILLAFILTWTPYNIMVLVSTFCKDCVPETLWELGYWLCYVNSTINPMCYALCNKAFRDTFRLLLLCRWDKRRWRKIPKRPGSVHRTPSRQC
Summary of the method: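 Kinetic fluorescence (1 s intervals) of calcium-sensitive dye in human M1 CHO cells after compound addition; cells pre-incubated 18 h at 37 C/5% CO2 and dye-loaded 1 h.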

[13] = cAMP Responsive Elements (CRE) small molecule antagonists, cell-based qHTS assay (AID 1963591; active = well fitted inhibition curve with a large enough effect in the signal ratio in the repeat runs, not every such curve was filed as active; the % refers to the signal ratio)
Summary of the method: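 Reporter line CRE-bla HEK 293T in dialyzed-FBS DMEM; cells preincubated 18 h, treated 3 h with compound plus NKH477 (0.25 uM final); LiveBLAzer FRET, 2 h RT.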

[14] = molecular target: D(2) dopamine receptor (Homo sapiens) (UniProt P14416); assay: Dopamine D2 receptor (DRD2) small molecule antagonists, cell-based qHTS assay (AID 1963595; active = well fitted inhibition curve with a large enough effect in the signal ratio in the repeat runs, with a control signal flat; the % refers to the signal ratio)
Chain of D(2) dopamine receptor (Homo sapiens) (P14416 whole entry, looked up): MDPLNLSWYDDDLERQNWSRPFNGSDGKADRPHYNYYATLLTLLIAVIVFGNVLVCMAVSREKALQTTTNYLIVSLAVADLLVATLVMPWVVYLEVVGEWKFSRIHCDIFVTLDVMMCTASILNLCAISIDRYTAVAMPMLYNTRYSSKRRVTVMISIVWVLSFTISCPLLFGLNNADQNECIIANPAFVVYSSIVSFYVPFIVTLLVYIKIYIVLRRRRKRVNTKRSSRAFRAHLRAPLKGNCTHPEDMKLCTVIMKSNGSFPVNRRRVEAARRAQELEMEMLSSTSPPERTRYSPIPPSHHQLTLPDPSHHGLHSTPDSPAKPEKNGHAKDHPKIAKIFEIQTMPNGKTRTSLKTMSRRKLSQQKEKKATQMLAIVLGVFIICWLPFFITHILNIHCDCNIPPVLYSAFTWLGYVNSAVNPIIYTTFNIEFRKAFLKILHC
Summary of the method: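 HEK293 cells stably expressing DRD2, preincubated with 0.1 mM Ro20-1724 and compounds 10 min, were stimulated with 200 nM NKH477 plus 12 nM quinpirole for 30 min at room temperature; cAMP measured by HTRF (665/620 nm).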

[15] = molecular target: Muscarinic acetylcholine receptor M1 (Homo sapiens) (UniProt P11229); assay: Cholinergic receptor muscarinic 1 (CHRM1) small molecule antagonists, cell-based qHTS assay (AID 1963588); note: nearly all actives have a fitted effect of over 40% in size
Summary of the method: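 Compounds were tested at 15 concentrations in three independent runs. Dye-loaded CHRM1-CHO cells were exposed 5 min at room temperature before stimulation by acetylcholine added at 50nM. Intracellular calcium was read kinetically on FDSS for 3 min.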

[16] = cAMP Responsive Elements (CRE) small molecule agonists, cell-based qHTS assay (AID 1963590)
Summary of the method: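 Test agents in DMSO were incubated 3 h at 37 C/5% CO2 with CRE-bla HEK 293T cells seeded 18 h earlier; LiveBLAzer B/G FRET substrate was added and read after 2 h at room temperature.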

[17] = molecular target: Beta-2 adrenergic receptor (Homo sapiens) (UniProt P07550); assay: Adrenergic beta2 receptor (ADRB2) small molecule antagonists, cell-based qHTS assay (AID 1963592); note: nearly all actives have a fitted effect of over 50% in size; note: potency is the fitted concentration of half-maximal effect; for activity change, negative = inhibition: series mostly up to about 92 µM
Chain of Beta-2 adrenergic receptor (Homo sapiens) (P07550 whole entry, looked up): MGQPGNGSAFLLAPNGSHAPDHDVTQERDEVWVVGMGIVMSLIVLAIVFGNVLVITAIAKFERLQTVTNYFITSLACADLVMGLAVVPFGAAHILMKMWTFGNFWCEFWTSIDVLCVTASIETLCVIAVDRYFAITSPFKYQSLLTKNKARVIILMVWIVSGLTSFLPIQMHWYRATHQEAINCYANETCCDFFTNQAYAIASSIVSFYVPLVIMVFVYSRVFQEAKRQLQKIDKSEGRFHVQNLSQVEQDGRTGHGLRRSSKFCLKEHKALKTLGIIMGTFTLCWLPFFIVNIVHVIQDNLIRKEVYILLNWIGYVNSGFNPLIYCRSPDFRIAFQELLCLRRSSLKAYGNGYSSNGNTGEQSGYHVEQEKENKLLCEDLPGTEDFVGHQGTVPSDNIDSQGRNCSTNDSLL
Summary of the method: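 Assay format: CHO-ADRB2 cells, 18-20hr seeding at 37C/5% CO2, then compound plus 1nM isoproterenol agonist mix for 0.5hr RT. Homogeneous time-resolved fluorescence cAMP detection after 1hr, expressed as 665/615 nm ratio.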

[18] = molecular target: D(2) dopamine receptor (Homo sapiens) (UniProt P14416); assay: Dopamine D2 receptor (DRD2) small molecule agonists, cell-based qHTS assay (AID 1963594); note: nearly all actives have a fitted effect of over 35% in size
Summary of the method: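 cAMP accumulation in DRD2-HEK293 cells measured by HTRF after 1 h detection; compounds added 10 min before NKH477 (200nM […]) forskolin-analogue stimulation, 30 min at room temperature, with Ro20-1724 present at 0.1 mM final.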

[19] = p53 small molecule agonists, cell-based qHTS assay (AID 1963582; active = well fitted activation curve with a large enough effect in the signal ratio in the repeat runs, not every such curve was filed as active; the % refers to the signal ratio)
Summary of the method: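 Measured: fluorescence from cleaved LiveBLAzer substrate. System: p53RE-bla cells, 16 h compound treatment at 37 C, 2 h substrate step at room temperature.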
% is set by controls: 0 for no effect and ±100 for the full control effect.

O=C(CCCCCCCCc1cccnc1)N1CCC(C=C(c2ccccc2)c2ccccc2)CC1
inactive: Potency [2] | Potency [3] | outcome [4] | outcome [5] | Potency [6] | Potency [7] | Potency [8] | Potency [9] | Potency [10] | Potency [11] | Potency [12] | Potency [13] | Potency [14]
active: Potency [1] 15.4 µM

O[C@@H](CNC[C@H](O)[C@H]1CCc2cc(F)ccc2O1)[C@@H]1CCc2cc(F)ccc2O1
inactive: Potency [2] | Potency [3] | outcome [4] | outcome [5] | Potency [6] | Potency [7] | Potency [15] | Potency [16] | Potency [13] | Potency [18]
active: Potency [1] 23.7 µM | Potency [10] 18.3 µM | Potency [17] 0.15 µM

O=C=NCc1cccc(CN=C=O)c1
inactive: activity change, negative = cytotoxicity [1] 3.98% [at 19 µM] | activity, positive = activation [2] -9.19% [at 19 µM] | activity change [3] -0.327% [at 11.8 µM, hits give high values] | activation [4] 0.462% [at 15.8 µM] | activation [5] 0.869% [at 11.8 µM] | activation [6] -0.418% [at 13.5 µM] | activity change, negative = cytotoxicity [8] 10.6% [at 13.5 µM] | activity change, negative = cytotoxicity [9] 8.14% [at 13.5 µM] | activation [19] -3.35% [at 13.5 µM] | activity, negative = inhibition [10] 11.7% [at 12.7 µM] | activation [11] 3.99% [at 15.9 µM] | activity, negative = inhibition [15] -10.9% [at 12.6 µM] | activation [16] 1.18% [at 19 µM] | activity change, negative = inhibition [13] 0.972% [at 18.9 µM] | activity change, negative = inhibition [17] -5.04% [at 19 µM] | activation [18] -2% [at 19 µM]

C1CC(COCC2CO2)CCC1COCC1CO1 (centres undefined)
active: Potency [2] 61.1 µM
inactive: Potency [1] | Potency [3] | outcome [4] | outcome [5] | Potency [6] | Potency [7] | Potency [8] | Potency [9] | Potency [10] | Potency [11] | Potency [15] | Potency [12] | Potency [17] | Potency [14]

Cc1nc(C2CCCCC2)c(-c2ccc(S(N)(=O)=O)c(F)c2)o1
inactive: Potency [1] | Potency [2] | Potency [3] | outcome [4] | outcome [5] | Potency [6] | Potency [7] | Potency [8] | Potency [9] | Potency [10] | Potency [11] | Potency [15] | Potency [12] | Potency [17] | Potency [18] | Potency [14]

N#Cc1cc2ccccc2c2ccccc12
inactive: Potency [1] | Potency [2] | Potency [3] | outcome [4] | outcome [5] | Potency [6] | Potency [8] | Potency [10] | Potency [11] | Potency [12] | Potency [16] | Potency [13] | Potency [17] | Potency [18] | Potency [14]
